# Screening results (PubChem)
# The list is not random: actives were taken first. Their share in the collection is about 2.5%.
# ANO1 activ: activates or potentiates the mouse TMEM16A chloride channel; HEK293 TMEM16A/YFP-H148Q/I152L, iodide quench fluorescence; active compounds read low; B-score at 10 µM; 340,000 compounds, 0.3% hits; AID 623877;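 active = fluorescence-ratio B-score plate-corrected deviation score at least 3 library SD below zero, with starting fluorescence score within 5 deviations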;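 also: channel opened by trigger with iodide after compound preincubation; score built on the fluorescence ratio of max minus min over baseline; more negative score means more quench and so TMEM16A activation or potentiation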
# TMEM16A inh: blocks the mouse calcium-activated chloride channel TMEM16A. Q8BHY3. normalized B-score (activity score, 25-100; higher = stronger inhibition) at 10 µM. AID 588511. 310,000 compounds, 1.2% hits. HEK293 TMEM16A/YFP iodide influx fluorescence, ionomycin;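 active = ratio plate-corrected score three or more library SD toward inhibition, starting fluorescence score within five deviations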;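 also: score derived from kinetic fluorescence span divided by baseline fluorescence per well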
# PKA-R1A act: activators of PKA-R1A complex. activation, % at 11.4 µM. P00514+P68181. 340,000 compounds, 0.083% hits. PKA-R1A dissociation, Cy5-IP20 fluorescence polarization; scaled: DMSO 0%, 113 µM cGMP 100%;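 active = percent activation above the mean of all tested compounds plus 3 SD, cut at about 19% in these data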;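 also: higher means more PKAc released from R1A so a rise in polarization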
# CHT block: inhibitors of human choline transporter CHT | B-score at 10 µM | CHT-expressing cells, membrane potential dye, choline response; active compounds read low | Q9GZV3 | 310,000 compounds, 0.86% hits | AID 488975;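 active = B-score over 3 SD under the library average, and starting fluorescence ratio not unusually high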;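 also: choline stimulus applied at its EC90 after an EC20 pre-addition; B-score computed on integrated fluorescence ratio after choline addition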
# Target sequence (Q9GZV3 whole entry, looked up): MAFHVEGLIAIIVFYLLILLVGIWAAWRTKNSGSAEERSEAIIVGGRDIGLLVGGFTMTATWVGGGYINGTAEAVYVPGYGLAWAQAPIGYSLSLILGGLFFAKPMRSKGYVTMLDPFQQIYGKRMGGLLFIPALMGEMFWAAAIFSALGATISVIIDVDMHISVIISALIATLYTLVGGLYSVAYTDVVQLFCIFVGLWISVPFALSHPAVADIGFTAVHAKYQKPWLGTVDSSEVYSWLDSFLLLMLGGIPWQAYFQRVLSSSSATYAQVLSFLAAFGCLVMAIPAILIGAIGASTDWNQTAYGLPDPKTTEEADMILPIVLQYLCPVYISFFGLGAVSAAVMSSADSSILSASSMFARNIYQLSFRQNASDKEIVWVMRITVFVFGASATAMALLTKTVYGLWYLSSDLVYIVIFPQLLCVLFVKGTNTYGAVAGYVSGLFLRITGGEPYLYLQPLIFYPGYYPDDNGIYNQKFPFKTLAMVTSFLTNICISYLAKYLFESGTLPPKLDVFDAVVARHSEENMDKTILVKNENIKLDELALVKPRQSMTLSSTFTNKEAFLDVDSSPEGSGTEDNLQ
# PKA-R2B activ: activators of human PKA-R2B complex; activation, % at 11.4 µM; 340,000 compounds, 0.079% hits; AID 504700; P22694+P31323; PKA-R2B holoenzyme dissociation, Cy5-IP20 fluorescence polarization; R2B truncated from residue 108, S112A mutant; 0% DMSO only, 100% 113 µM cGMP;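 active = activation above a cutoff set at the mean over all compounds plus 3 SD, cut at about 18% in these data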;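 also: higher means more holoenzyme dissociation and a rise in polarization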
# CHT PAM: allosterically activates the human high affinity choline transporter | AID 488977 | 310,000 compounds, 0.49% hits | CHT-expressing cells, membrane potential dye, choline EC20; active compounds read high; LV-AA mutant CHT in HEK293 cells | B-score at 10 µM;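 active = initial fluorescence not abnormally high and integrated response B-score, plate-corrected, over 3 SD above library mean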
# * hit, by the source's call; i = inactive; · = no result shown.
SMILES,ANO1 activ,TMEM16A inh,PKA-R1A act,CHT block,PKA-R2B activ,CHT PAM
COc1ccccc1CNC(=O)CCC(=O)N1CCOc2ccc(Cl)cc21,i,i,-1.5,i,3.8,i
C=CCOc1ccc(CNn2nnnc2N)cc1,-13.8*,i,-4.9,i,3.1,i
O=C(COC(=O)C1(c2ccc(Cl)cc2)CCCC1)Nc1ncc(C(F)(F)F)cc1Cl,i,100*,-1.1,i,-2.9,i
CC1(C)CC(=O)C(C2C3=C(CC(C)(C)CC3=O)Oc3c(Br)cc(Br)cc32)=C(O)C1 (centres undefined),i,25*,11.7,i,-5.4,i
O=C(CCCOc1ccc(Cl)cc1Cl)N1CCCc2ccccc21,i,100*,-5.9,i,6.0,i
CCc1ccc(CNC(=O)c2ccc(OC)c(OC3CCN(C(C)C)CC3)c2)nc1,i,i,-10.9,-9.6*,-4.1,i
CCc1cc2c(=O)n(-c3ccccc3)c(=S)[nH]c2s1,i,25*,1.3,i,-9.3,i
COc1ccc(C)cc1NC(=O)CCNC(=O)Cn1ccc2ccccc2c1=O,i,i,11.6,i,2.1,i
CCOC(=O)c1sc(Nc2nc3c(OC)cccc3s2)nc1C,i,100*,5.5,i,0.7,i
CN(Cc1ccc(C(C)(C)C)cc1)C(=O)c1ccc2c(=O)n3c(nc2c1)CCC3,i,i,4.0,i,-8.3,i
O=C(NCc1ccco1)c1sc(=S)n2c1[nH]c(=O)c1ccccc12,i,100*,-21.8,i,1.7,i
C/C=N\NC(=O)COc1cc(C)ccc1C,i,i,·,i,·,i
Oc1c(Cl)cc(Cl)cc1Sc1cc(Cl)cc(Cl)c1O,·,100*,·,i,·,i
O=C(CN1C(=O)NC2(CCCCCC2)C1=O)Nc1ccc(Br)cc1Br,i,·,-3.5,·,-3.6,·
COCCNC(=O)c1cnn2c(C(F)(F)F)cc(-c3ccc(C)cc3)nc12,-5.24*,i,-3.2,i,-12.1,i
CCOC(=O)C1CCN(C(=O)c2ccc3c(c2)NC(=O)/C(=C/c2ccccc2)S3)CC1,-50.5*,i,2.3,i,-3.6,i
CCN(CC)CCCNc1ccc(-c2nnc(-c3ccc(OCC(C)C)cc3)o2)cn1,-5.64*,i,-4.0,i,-9.4,i
COc1ccc(C2C(C(=O)N3CCCC3)c3cc(OC)c(OC)cc3C(=O)N2C)cc1OC (centres undefined),i,i,-8.7,i,-1.6,i
CCCN(CCC)S(=O)(=O)c1ccc(C(=O)Nc2nnc(CSC)o2)cc1,i,i,-8.8,i,-4.1,i
COc1ccc2oc(C(=O)OC/C(O)=C(\C#N)c3nc4ccccc4[nH]3)c(C)c2c1,i,i,-5.9,i,-0.4,i
COc1cc(/C=C2\C(=N)N3N=C(N4CCOCC4)SC3=NC2=O)ccc1OC(=O)c1ccccc1,i,100*,-3.2,i,-11.9,i
CCOC(=O)c1c(CC(C)C)csc1NC(=O)C(C)C,i,25*,-6.3,i,-3.8,i
NC(=O)C(CCCCN1CCCCC1)(c1ccccc1)c1ccccc1,i,·,-2.9,·,3.5,·
COc1ccccc1-c1noc(-c2cc(OC)c(OC)c(OC)c2)n1,i,i,4.1,i,3.4,i
O=C1C2CC(O)CN2C(=O)N1c1ccccc1 (centres undefined),i,i,3.8,i,-9.4,i
SMILES,ANO1 activ,TMEM16A inh,PKA-R1A act,CHT block,PKA-R2B activ,CHT PAM
CN1Cc2cc(C(=O)c3cc(Cl)cc(CSc4ncccn4)c3O)cnc2NC1=O,·,i,·,i,·,7.01*
CSc1ccccc1OCc1cc(C(=O)N2CCSCC2)no1,i,i,8.6,i,-6.0,i
COc1ccc(C(=O)OCC(=O)NCCc2ccc(F)cc2)cc1S(=O)(=O)N1CCOCC1,i,·,1.1,·,0.9,·
Cc1cccc(CNC(=O)C2CCC(=O)N(C3CCCCCC3)C2)c1 (centres undefined),i,i,-3.8,i,-3.7,i
COc1ccc(CNC(=O)[C@H](C)N2C(=O)N3CCc4c([nH]c5ccccc45)[C@@]3(C)C2=O)cc1OC,-13*,i,-2.3,i,-17.3,i
Cc1n[nH]c(C)c1CCCCOc1ccccc1F,i,i,6.4,i,-0.3,i
Cc1nn(-c2ccc(C(=O)N3CCN(S(=O)(=O)c4ccccc4C(F)(F)F)CC3)cc2)c(C)c1Cl,-5.77*,·,-8.5,·,-10.2,·
Cc1ccc(S(=O)(=O)Oc2ccc(/C=C3\C(=N)N4N=C(S(C)(=O)=O)SC4=NC3=O)cc2)cc1,i,i,-2.3,-6.39*,5.3,i
CC(C)n1nnnc1SCC(=O)N(C)C1CCS(=O)(=O)C1 (centres undefined),i,·,0.5,·,-3.7,·
CCOC(=O)C1=C(C)N=c2s/c(=C/c3cccc([N+](=O)[O-])c3O)c(=O)n2C1c1ccccc1 (centres undefined),i,100*,1.3,-8.02*,-7.4,i
O=c1c2cc(NC(=S)N3CCCCC3)ccc2nc2n1CCCCC2,i,i,2.4,i,3.0,i
COc1ccc(C2CC(C(F)(F)F)n3nc(CO)c(Cl)c3N2)cc1OC (centres undefined),-13.7*,i,7.5,i,2.4,i
CCCCc1ccc(NC(=S)NCc2cccc(OC)c2)cc1,i,100*,-7.0,i,-18.6,i
CN(CCc1ccccc1)C(=O)c1ccc(NC(=O)Cc2ccc(NC(=O)C3CCN(C(=O)CCc4ccccc4)CC3)cc2)cc1,·,·,0.4,·,-3.6,·
CC1(C)CC(=O)N(c2cccc(C(F)(F)F)c2)C(=O)C1,i,i,1.2,i,1.8,i
CCn1cc(C(=O)O)c(=O)c2cc(Br)ccc21,i,i,-4.3,i,-1.1,i
O=C1Nc2ccc(Cl)cc2[C@@](C#CC2CC2)(C(F)(F)F)O1,·,100*,·,i,·,i
Cc1ccc(S(=O)(=O)N2CCC(NC(=O)c3cccc(C)c3)CC2)cc1,-7.1*,i,0.9,i,-13.7,i
COc1ccccc1C1CCN(C(=O)c2ccccc2)CC1,i,i,1.9,i,-5.4,i
CCOC(=O)c1c(N)sc2c1CCN(CCc1ccccc1)C2,i,i,-11.0,i,-5.5,8.06*
Cc1cc(CNC(=O)C2(C(F)(F)F)C/C(=C\Cc3ccccc3)CCCO2)nn1C (centres undefined),i,i,5.2,i,-4.6,i
